The record followed here is PubChem BioAssay AID1259309 (ICCB-Longwood Screening Facility, Harvard Medical School, 2017).

Out of some 330,000 compounds screened, about 1,800 (0.55%) were called active. Shown is part of a subset that was picked to be rich in actives. Values without a mark were called inactive. Rule as the data show it: active = growth inhibition above about 68%; inactive = the rest.

This experiment in a line: growth inhibition of ugtP-null S. aureus, primary screen, RN4220 ugtP deletion, OD600 (AID 1259309).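 Also: plate controls were untreated wells for no effect and antibiotic for full effect.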 The note with it: 16 h, hits give high values.
As to `Cn1c2ccccc2c2cc(C=NNC(=O)c3ccc(N)cc3)ccc21`, the growth inhibition is -2.18%.

For `Cc1ccc(S(=O)(=O)N(Cc2cccc([N+](=O)[O-])c2)C(=O)N2CCN(C)CC2)cc1`, the growth inhibition was 2.43%.

Consider `CNC(=O)CCCCC(=O)NN=Cc1ccc(Cl)cc1Cl`, for which the growth inhibition was -1.21%.

Take `O=C(CNc1ccc2ccccc2c1)NN=Cc1ccc(C(=O)O)cc1`: the growth inhibition was 1.63%.

`COc1ccc(C=CC2=CCN(Cc3ccc(OC)cc3)CC2)cc1`: the growth inhibition is 1.66%.

For the molecule `CCOc1cc(C=NNC(=O)c2nnn(-c3nonc3N)c2C)ccc1OCc1cccc(F)c1`, the growth inhibition is -21.1%.

As to `O=C(/C=C/c1ccco1)NC(=S)Nc1ccccc1Br`, the growth inhibition was 90.7% (active).

Consider `O=C(CN1CCN(Cc2ccccc2)CC1)NN=Cc1ccc(Br)s1`, for which the growth inhibition is -1.87%.

On to `COc1ccc(CS(=O)/C(Cl)=C(/Cl)C(=O)Nc2ccc(OC)nc2)cc1` (stereo not drawn), for which the growth inhibition is 15.9%.

As to `C(=Nn1c2ccccc2c2ccccc21)c1ccccc1`, the growth inhibition was 11.7%.

Take `Cc1ccnc2nc(C(=O)Nc3nnc(-c4ccccc4)o3)nn12`: the growth inhibition was 12.9%.

For the molecule `CCc1ccc2c(c1)C1(NN=C(c3ccccc3)S1)C(=O)N2` (stereo not drawn), the growth inhibition was 95.8% (active).

As for `O=S(=O)([N-]c1nc2ccccc2nc1-[n+]1ccc(Cc2ccccc2)cc1)c1ccc(Br)s1`, the growth inhibition is 95.2% (active).

Take `O=C(CSc1nc2ccccc2c(=O)n1-c1ccccc1F)N1CCOCC1`: the growth inhibition was -0.774%.

As to `CCOC(=O)C1(CCOc2ccccc2)CCN(Cc2cc(OC)c(O)cc2Cl)CC1`, the growth inhibition was 4.94%.

Take `CC(CC(=O)Nc1ccccn1)=NNC(=O)C(=O)Nc1cccc(C)c1`: the growth inhibition is 3.99%.

As for `CC(C)(C=NO)/[N+]([O-])=C/c1ccco1`, the growth inhibition is 3.75%.

Consider `Cn1cncc1C#Cc1c(-c2ccsc2)sc2ccccc12`, for which the growth inhibition was 89% (active).

With `Cc1cccc(NC(=S)NN=C(c2ccccc2)C(C)C)c1`, the growth inhibition was 36.3%.

In the case of `O=S(=O)(c1ccccc1)c1nc(-c2ccccc2)oc1NCCCN1CCOCC1`, the growth inhibition was 2.69%.

For `CCN(CC)CCCSc1nc2ccccc2s1`, the growth inhibition was 5.71%.

In the case of `CC(=NOC(=O)c1ccc(F)cc1)c1sc(-c2ccccc2)nc1C`, the growth inhibition was -1.32%.

For the molecule `COc1ccc2c(c1)SC(C)CC2=O` (stereo not drawn), the growth inhibition was -4.08%.

On to `O=C(O)CC1(CC(=O)Nc2cccc(C(F)(F)F)c2)CCCC1`, for which the growth inhibition was -0.923%.

In the case of `O=C(CN1CCCCCC1)Nc1ccc(Br)cc1Br`, the growth inhibition is 4.57%.

As for `CON=Cc1cc(C(=O)c2ccc(Cl)cc2Cl)cn1C`, the growth inhibition is -4.32%.

Turning to `Cc1ccsc1C(=O)OCC(=O)c1cc(C)n(CC2CCCO2)c1C` (stereo not drawn), the growth inhibition was 0.578%.

With `O=C(O)CS/C(=C\c1ccc(F)cc1)c1nc2ccccc2s1`, the growth inhibition was -0.309%.

Turning to `CCOC(=O)NN=Cc1ccc(C)o1`, the growth inhibition is 3.13%.

In the case of `COc1ccc(C(=O)Nc2cccc(/C=C(/CCC(=O)O)c3nc4ccccc4s3)c2)cc1`, the growth inhibition was -2.4%.

As to `N=C1C(c2nc3ccccc3s2)=C(O)CN1NC(=O)c1ccc([N+](=O)[O-])cc1`, the growth inhibition is -0.97%.

`COc1cc(C=NNC(=O)CC#N)ccc1Oc1nc(Cl)ncc1F`: the growth inhibition was -1.11%.

For the molecule `COc1ccc(Cl)cc1C(=O)NNC(=S)NC(=O)/C=C/c1ccco1`, the growth inhibition is -0.168%.

For the molecule `CC1=NOC(=O)C1=Cc1ccc(-c2ccc(Cl)c(C(=O)O)c2)o1`, the growth inhibition was 2.05%.

`N#Cc1nc(-c2ccc(OCc3ccccc3)cc2)oc1NCCCN1CCOCC1`: the growth inhibition is 85.2% (active).

As for `O=C(NN=Cc1cccnc1)C1CC1(c1ccccc1)c1ccccc1` (stereo not drawn), the growth inhibition was 9.47%.

As for `CCN1C(=O)C2C(C1=O)C(c1ccccc1)N1C(=O)c3ccccc3NC(=O)C21` (stereo not drawn), the growth inhibition was -13.8%.

`O=C(Nc1nnc(-c2ccc(Cl)cc2)o1)c1ccccc1Br`: the growth inhibition is 97.7% (active).

Take `COC(=O)c1cc(OC)ccc1-c1ccc(OC)cc1`: the growth inhibition is 24.4%.

Take `COc1cccc(C=NNc2ncnc3c2ncn3Cc2ccccc2)c1O`: the growth inhibition is 2.15%.

`O=C(Nc1nnc(-c2ccco2)o1)c1ccc(S(=O)(=O)N2CCOCC2)cc1`: the growth inhibition was 11.9%.

For `N#CC(=C(O)CCl)c1nnc2n1CCCCC2`, the growth inhibition was 4.05%.

For the molecule `CC1CCCC(C)N1N=Cc1ccc([N+](=O)[O-])cc1` (stereo not drawn), the growth inhibition is 18%.

With `CCn1c2c(c3ccc(OC)cc31)CCCC2=O`, the growth inhibition is 95.9% (active).

With `Cc1ccc(C(=O)NC(=S)Nc2ccccc2C)cc1`, the growth inhibition is 83.5% (active).

Consider `O=C(NN=Cc1ccc(-c2ccc(Cl)c(Cl)c2)o1)C(=O)N1CCCC1`, for which the growth inhibition is -5.08%.

Regarding `Cn1c(SCC(=O)NN=Cc2ccc([N+](=O)[O-])s2)nnc1-c1ccccc1`, the growth inhibition is 100% (active).

As to `Cc1nnc(SCC2=C(C(=O)O)N3C(=O)C(NC(=O)Cn4nc(C)c(Cl)c4C)C3SC2)s1` (stereo not drawn), the growth inhibition is 97.9% (active).

Consider `CCOc1ccc(N2C(=O)CC(S/C(N)=N/N=Cc3cccs3)C2=O)cc1` (stereo not drawn), for which the growth inhibition was 4.39%.

As to `CCC1=C2CCC3C(=O)N(C)C(=O)C3C2[C@@]2(Cc3ccccc3)C(=NCCOC)OC(=O)N2C1=O` (stereo partly drawn), the growth inhibition was -1.76%.

As to `CCOC(=O)C1(CCOc2ccccc2)CCN(Cc2cc(OC)cc(OC)c2)CC1`, the growth inhibition was 2.42%.

Regarding `S=C(Nc1ccccc1)Nc1ccc2ccccc2c1`, the growth inhibition is -7.81%.

Turning to `COc1ccc(Cl)cc1NC(=O)CN(C)C(=O)CNC(=O)C12CC3CC(CC(C3)C1)C2`, the growth inhibition was -1.84%.

Regarding `CCCc1ccc(OCC(=O)NNC(=S)NC(=O)c2ccco2)cc1`, the growth inhibition is 96% (active).

With `CC[C@@H](C)[C@@H]1CN([C@@H](C)CN2CCC[C@H]2CN2C(N)=NC[C@H]2C(C)C)C(=N)N1CCc1ccc(Cl)c(Cl)c1`, the growth inhibition was 100% (active).

On to `COC(=O)C1=C(c2ccc3ccccc3c2)CC2CCC1N2C(=O)NCc1ccc(F)cc1` (stereo not drawn), for which the growth inhibition is 12%.

Take `Cc1ccc(NCC(=O)NN=Cc2ccc([N+](=O)[O-])o2)cc1`: the growth inhibition was 26.7%.

On to `Cn1ccc(=Nc2ccc(NC(=O)c3ccc(N=c4ccn(C)c5ccc([N+](=O)[O-])cc45)cc3)cc2)cc1`, for which the growth inhibition was 99.6% (active).

For the molecule `O=C(ON=Cc1ccc(N2CCCCC2)c([N+](=O)[O-])c1)c1c(F)cccc1F`, the growth inhibition is -5.14%.

Regarding `CCc1ccc(C=Nn2c(C)cc(C)c(C#N)c2=O)cc1`, the growth inhibition was 11.9%.

Take `O=C(NC(=S)Nc1cccc2c(O)cccc12)c1cccc(Br)c1`: the growth inhibition was 99.6% (active).

`CC(=O)c1ccc(NC(=S)NC(=O)CC(C)C)cc1`: the growth inhibition was 29.6%.

In the case of `Cn1cccc1CC(=O)NN=Cc1ccco1`, the growth inhibition was -0.545%.
